# Data published in PubChem BioAssay AID624305 (National Center for Advancing Translational Sciences (NCATS), 2012).
# Inconclusive results are not listed. The source made the active and inactive calls. Calls follow the shape of the dose curve; as a rule, active = well fitted activation curve with a large enough effect; inconclusive = small, poorly fitted or top-dose-only effect; inactive = no such curve, though single readings can be large or run the other way.
# Experiment: qHTS assay for re-activators of p53 using a Luc reporter: Hit Validation; also: nearly all actives have a fitted effect of over 75% in size; as to activation: 0% is about no effect
# Conditions: p53-responsive luciferase reporter cells, luminescence, H1299 line expressing heat-sensitive Ala138Val p53; series mostly up to 46.1 µM; activation: at the top concentration
# Outline: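 H1299 (p53-null) cells stably carrying p53-A138V and a BP100-luciferase reporter, 1000 cells/well, treated 24 h at 37 deg C. Compounds at several concentrations, 1:5 dilution; nocodazole control; luminescence read after 10 min with detection reagent.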
# Potency is read from the fitted curve at half-maximal effect.
Compound,Potency,activation
c1ccc(-c2nnc(-c3ccccn3)nc2NC2CCCCC2)cc1,18400 nM (active),
O=C1NC(c2ccc(Br)cc2)=N/C1=C/c1ccco1,580 nM (active),
c1ccc(-c2cn3c(n2)-c2ccccc2C3)cc1,206 nM (active),
COc1ccc(N2CCN(C3CCCN(Cc4cccc(OC)c4)C3)CC2)cc1 (stereo not drawn),,37% (inactive)
Cc1ccc(C2C(C#N)=C(N)Oc3cc4c(cc32)OCO4)cc1 (stereo not drawn),,27.1% (inactive)
CCOc1ccc2c(c1)C(C)=CC(C)(C)N2S(=O)(=O)c1ccc(NC(C)=O)cc1,,38% (inactive)
O=C(NC(=S)Nc1cccc(O)c1)C1CCCCC1,14600 nM (active),
CN(Cc1ccccc1)c1ncnc2ccc(Br)cc12,,-21.4% (inactive)
Cc1ccc(NC2=C(Cl)C(=O)c3ccccc3C2=O)cc1,,-89.1% (inactive)
Cc1cc(C(=O)Cn2nnc3ccccc3c2=O)c(C)n1Cc1cccs1,259 nM (active),
CN(C)c1cccc(C(=O)NNC(=O)CN2C(=O)C3CC=CCC3C2=O)c1 (stereo not drawn),2310 nM (active),
Cc1c(C(=O)OC2CCC(C)CC2)[nH]c2c1C(=O)CCC2 (stereo not drawn),1160 nM (active),
CN(C)c1ccc(C(=O)Nc2nc3c(s2)CCCC3)cc1,82 nM (active),
Cc1nc(SCC(=O)Nc2nccs2)c(C#N)c(C)c1C,651 nM (active),
COC(=O)Cc1n[nH]c(=S)[nH]c1=O,,-15.1% (inactive)
CC(C)(C)OC(=O)N1CCC(C(=O)Nc2ccc3c(c2)CCC3)CC1,23100 nM (active),
C=Cc1ccc(Cn2c(=O)n(CCCOC)c(=O)c3sccc32)cc1,,-8.85% (inactive)
O=C(c1cnn(-c2ccccc2)c1)c1ccccc1O,1460 nM (active),
O=C(N/N=C\c1cccc(Cl)c1)c1n[nH]c2c1CCCC2,4110 nM (active),

Compound,Potency,activation
Cc1ccc(NC(=O)/C=C/c2ccco2)nc1,2590 nM (active),
Cc1cc(C(=O)Nc2ccc(Br)cn2)sc1C,2060 nM (active),
Cc1ccc(C)n1-c1cccc(NC(=O)c2ccccc2)c1,,14.1% (inactive)
COc1ccc([N+](=O)[O-])cc1NC(=O)C1CCCCC1C(=O)O (stereo not drawn),,6.25% (inactive)
CCOC(=O)CC(=O)Nc1ccc(C(=O)OCC)cc1,,33.3% (inactive)
CN(CC(=O)Nc1ccc(Cl)c(Cl)c1)C(=O)C1CCCC1,,-22.4% (inactive)
Cc1ccc(NC(=O)Nc2ccccc2)c(Br)c1,8200 nM (active),
Cc1ccc(-c2nnc(Oc3cccc(C)c3)c3ccccc23)cc1,7310 nM (active),
COc1cc(CN2CCCCC2C(=O)Nc2ccc(Oc3ccccc3)nc2)ccc1O (stereo not drawn),,8.85% (inactive)
O=C(Nc1nc(-c2cccs2)cs1)c1ccc([N+](=O)[O-])o1,20600 nM (active),
CCc1ccc2[nH]c(=O)c(CN(CCN3CCCC3)C(=O)NC3CCCCC3)cc2c1,,4.17% (inactive)
O=C(Cn1cc2c(n1)CCCCC2)NC1CCCCCC1,,69.8% (inactive)
O=C(Nc1cnc2ccccc2c1)C1COc2ccccc2O1 (stereo not drawn),9200 nM (active),
Cc1cc(CC(C)C)n(-c2nc3ccccc3c(=O)n2OCC(N)=O)n1,,26% (inactive)
Cc1ccc(S(=O)(=O)NCC(=O)NCC(=O)N2CCC(C)CC2)cc1,,-10.9% (inactive)
Cc1ccc(NC(=O)/C=C/c2ccc([N+](=O)[O-])s2)c(C)c1,2910 nM (active),
Cc1cccc(Nc2cc(=O)[nH]c(=O)[nH]2)c1C,,0% (inactive)
CCN1CCN(CC(=O)Nc2nc3ccc(C)cc3s2)CC1,,24.5% (inactive)
CCN(CC)C(=O)CSc1ncnc2c(-c3cccs3)nsc12,,20.3% (inactive)
